Laboratory results reported in PubChem BioAssay (Tox21).
Results filed as inconclusive are left out. Values without a mark were called inactive. Calls come from the whole dose curve.

Experiment: qHTS assay to identify small molecule agonists of the NFkB signaling pathway - cell viability counter screen (AID 1159515); note: nearly all actives have a fitted effect of over 55% in size
Conditions: NFkB-bla ME-180 viability, CellTiter-Glo luminescence, 5 h; series mostly up to 61 µM; activity, negative = cytotoxic: at the top concentration
Text: National Center for Advancing Translational Sciences [NCATS]
NIH Chemical Genomics Center [NCGC]
U.S. Environmental Protection Agency [EPA]
National Institutes of Environmental Health Sciences [NIEHS]
National Toxicology Program [NTP]
U.S. Food and Drug Administration [FDA]
Transcription factors and their stimulated target gene expression play pivotal roles across many cellular processes including responses to environmental stimuli. Proper regulation of associated pathways is critical to maintain cell health and function. Constitutive activation of transcription factor pathways has been implicated in tumors as it may block cellular functions such as apoptosis and lead to invasion and metastasis. One important transcription factor that stimulates gene expression in response to cytokines, UV radiation, and other stimuli is nuclear factor-kappa B (NFkB). To measure activation of the NFkB pathway, the CellSensor NFkB-bla ME-180 cell line (Life Technologies, Carlsbad, CA) that stably expresses beta-lactamase reporter gene under the regulation of a NF-kB response element was used. This assay allows measurement of the NFkB pathway activity induced by compounds in a ME-180 cell line. This system quantitates NF-kB activity using a FRET-based assay system where beta-lactamase expression disrupts FRET, allowing for fluorescent measurement of activity. This cell line has been used to screen the Tox21 10K compound library and to identify compounds that induce the NFkB pathway activity. The cytotoxicity of the Tox21 compound library against the NFkB-bla ME-180 cell line was tested in parallel by measuring cell viability using the CellTiter-Glo assay in the same wells.
Tox21 Assay Protocol Summary:
NFkB-bla ME-180 cells were dispensed at 2,000 cells/6 uL of assay medium per well into black wall/clear-bottom 1536-well plates using a Multidrop Combi (ThermoFisher Scientific, Waltham, MA) dispenser. After the assay plates were incubated at 37 C and 5% CO2 for an overnight, 23 nL of compounds dissolved in DMSO, positive controls or DMSO only was transferred to the assay plate by a Pintool station (Kalypsys, San Diego, CA). The assay plates were incubated at 37 C and 5% CO2 for 5 hr. One uL of LiveBLAzer B/G FRET substrate (Life Technologies) was added using a Flying Reagent Dispenser (Aurora Discovery, San Diego, CA) and the plates were incubated at room temperature for 1.5 hr. Fluorescence intensity (405 nm excitation, 460 nm and 530 nm emissions) was measured using an Envision plate reader (PerkinElmer, Shelton, CT). For cytotoxicity, 3 ul/well of CellTiter-Glo reagent was added into the assay plates using an FRD. After 30 min incubation at room temperature, the luminescence intensity was measured using a ViewLux plate reader (PerkinElmer).
% is set by controls: 0 for no effect and ±100 for the full control effect.

Structure (SMILES)	activity, negative = cytotoxic
CCCCCCCCCCCCCCCC(=O)OC/C=C(C)/C=C/C=C(C)/C=C/C1=C(C)CCCC1(C)C	-0.366%
CC1=CCC(C(C)C)C=C1 (stereo not given)	-8.86%
NCc1ccccc1	0.864%
NC(=S)N/N=C/c1cccnc1	13.2%
NC1CCN(c2nc3c(cc2F)c(=O)c(C(=O)O)cn3-c2ccc(F)cc2F)C1 (stereo not given)	5.44%
CC(=O)OCCc1ccccc1	-0.364%
O=C(O)Cc1cc(I)c(Oc2ccc(O)c(I)c2)c(I)c1	-1.06%
CCOc1nc2cccc(C(=O)O)c2n1Cc1ccc(-c2ccccc2-c2nn[nH]n2)cc1	13.3%
CCCC(=O)OCC	7.37%
O=C(CCN1CCN2CCCC2C1)N1c2ccccc2Sc2ccc(Cl)cc21 (stereo not given)	-16.5% [at 28.5 µM]
CCCCC(CC)(CO)CO	0.648%
CC(C(=O)O)c1ccc(C(=O)c2ccccc2)s1 (stereo not given)	-19.4%
Cc1ccc2c(ccc3ccccc32)c1	6.94% [at 78.8 µM]
C[Si](C)O[Si](C)(C)O[Si](C)(C)O[Si](C)C	-1.01%
O=S1(=O)N=C(O)c2ccccc21	-6.76%
C[C@@H](C1=C(CCN(C)C)Cc2ccccc21)c1ccccn1	0.832%
Nc1nc(N)c(-c2ccccc2)s1	-0.93%
CC(C)(C)c1cc(CCC(=O)OCC(COC(=O)CCc2cc(C(C)(C)C)c(O)c(C(C)(C)C)c2)(COC(=O)CCc2cc(C(C)(C)C)c(O)c(C(C)(C)C)c2)COC(=O)CCc2cc(C(C)(C)C)c(O)c(C(C)(C)C)c2)cc(C(C)(C)C)c1O	4.33% [at 28.5 µM]
O=S1(=O)c2cccc3cccc(c23)N1CCCN1CCN(c2ccc(F)cc2)CC1	-3.07%
O=C1c2cccc(O)c2C(=O)c2c(O)cc(CO)cc21	6.15%

Structure (SMILES)	activity, negative = cytotoxic
O=C(O)Cn1c(C(=O)Nc2nc(-c3ccccc3Cl)cs2)cc2ccccc21	-12.1%
Nc1cnn([C@@H]2O[C@H](CO)[C@@H](O)[C@H]2O)c(=O)n1	14.2%
Cl/C(=C\n1cncn1)c1ccc(Cl)cc1Cl	-26.4%
Cc1cc(C)c(S(=O)(=O)O)cc1N=Nc1cc(S(=O)(=O)O)c2ccccc2c1O	10.7%
NC(N)=N/N=C/c1c(Cl)cccc1Cl	-6.24%
CC[C@H](C)[C@@H](C(=O)O)n1sc2ccccc2c1=O	-11.2%
COc1ccc([C@@H]2Sc3ccccc3N(CCN(C)C)C(=O)[C@@H]2OC(C)=O)cc1	-25.9%
Oc1ccc(Cc2ccccc2)cc1	-7.66%
CC(=O)c1ccc2c(c1)[C@H](NC(=O)c1ccc(F)cc1)[C@@H](O)C(C)(C)O2	-10.8%
CCCCCCCCCCCCCCCBr	0.654%
O=[N+]([O-])c1cccc(Cl)c1Cl	16.1%
CCN(CC)CCOc1ccc2c(c1)C(=O)c1cc(OCCN(CC)CC)ccc1-2	-15.8%
CCCCCCCCCCCCC(=O)O	7.89% [at 78.8 µM]
CC(O)C1CCCCC1 (stereo not given)	-1.78%
CN1CCN(C2=Nc3ccccc3Sc3ccc(Cl)cc32)CC1	-14%
CN1CCC(=C2c3ccccc3C=Cc3ccccc32)CC1	-19.7%
O=C(NS(=O)(=O)/C=C/c1cccs1)c1ccc(F)cc1Br	-3.62%
N#Cc1c(F)cccc1F	8.57%
Cc1c(Cn2ccnc2)c2ccccc2n1CCC(=O)O	3.28%
CC1(C)[C@H]2CC[C@]1(C)[C@H](O)C2	5.08%
